PubChem BioAssay (Tox21)
Values joined by “and” are separate entries in the source; they are usually repeats but may differ in a detail not shown here. Equal entries are not always repeated. Inconclusive results are not listed. Some compounds were tested as several samples or in several runs, with calls that do not always agree. Active and inactive are the calls of the source. Unless noted, calls follow the shape of the dose curve; as a rule, active = well fitted curve in the direction sought with a large enough effect in the repeat runs; inconclusive = weak or mixed curves; inactive = no such curve, though single readings can be large; an effect the other way counts as inactive or inconclusive.

Columns and labels:
[1] = qHTS assay for small molecule agonists of the p53 signaling pathway (AID 651631; calls by dose curve; also: nearly all actives have a fitted effect of over 15% in size; also: potency is read from the fitted curve at half-maximal effect)
Outline: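 p53RE-bla HCT-116 cells; compounds 16 h, 37 °C; LiveBLAzer B/G FRET substrate 2 h RT; fluorescence intensity read-out, qHTS format.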

[2] = qHTS assay for small molecules that induce genotoxicity in human embryonic kidney cells expressing luciferase-tagged ATAD5 (AID 651632); also: nearly all actives have a fitted effect of over 15% in size; also: potency is read from the fitted curve at half-maximal effect
Outline: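 Luminescent reporter readout, HEK293T ATAD5-luc line: 16 hr drug exposure (37C, 5% CO2) followed by Amplite, 30 min RT.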

[3] = qHTS assay for small molecule agonists of the p53 signaling pathway - cell viability (AID 651633; calls by dose curve; also: nearly all actives have a fitted effect of over 30% in size; also: potency is read from the fitted curve at half-maximal effect)
Outline: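 Viability counter-read: CellTiter-Glo luminescence (30 min, room temperature) in the same p53RE-bla plates. These plates had been exposed to compounds for 16 h at 37 C.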

[4] = qHTS assay for small molecules that induce genotoxicity in human embryonic kidney cells expressing luciferase-tagged ATAD5 - cell viability (AID 651634; calls by dose curve; also: nearly all actives have a fitted effect of over 25% in size)
Outline: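 Viability read: CellTiter-Fluor fluorescence, 30 min at 37C. Cells: HEK293T, luciferase-tagged ATAD5. Exposure: 15.5 hr, 37C, 5% CO2, compound or DMSO vehicle.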

[5] = qHTS assay to test for compound auto fluorescence at 590 nm (red) in HepG2 cells (AID 720674)
Outline: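 1 hr compound incubation on HepG2 cells, 37 C, 5% CO2; plate read ex 540 nm / em 590 nm; intensities reported as Rose Bengal sodium equivalents.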

[6] = qHTS assay to test for compound auto fluorescence at 535 nm (green) in HepG2 cells (AID 720675)
[7] = qHTS assay to test for compound auto fluorescence at 460 nm (blue) in HEK293 cells (AID 720678)
Outline: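 HEK293, 2,000 cells/well, 10% dialyzed FBS; attach 4-5 hr 37C; pin compound or DMSO; o/n 37C/5% CO2; fluorescence 405/460 nm; triamterene-equivalent units.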

[8] = qHTS assay to test for compound auto fluorescence at 590 nm (red) in HEK293 cells (AID 720679)
Outline: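 Intensity at 540nm excitation and 590nm emission is reported as Rose Bengal sodium-equivalent autofluorescence. Measurements followed overnight exposure (37C, 5% CO2) of HEK293 cells, 2,000 per well, to 23 nL compound.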

[9] = qHTS assay for small molecule disruptors of the mitochondrial membrane potential - cell viability (AID 720634; calls by dose curve;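 also: human HepG2 liver cancer cells; series mostly up to about 83 µM; nearly all actives have a fitted effect of over 20% in size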)
Outline: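 HepG2, 1 hr compound, 37 C. ATP luminescence via CellTiter-Glo, 30 min RT, same well as m-MPI.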

[10] = qHTS assay for small molecule disruptors of the mitochondrial membrane potential (AID 720635); also: potency is read from the fitted curve at half-maximal effect
Outline: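 Mitochondrial membrane potential tracked with Mito-MPS dye, red aggregates (ex 540/em 590 nm) against green monomers (ex 490/em 535 nm). Compound treatment 1 hr at 37C, dye 30 min in HepG2.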
% is scaled to controls: 0 for no effect and ±100 for the full control effect.

CC1=C(C=O)C(C)(C)CC=C1
inactive: Potency [1] | Potency [2] | Potency [3] | Potency [4] | outcome [5] | Potency [6] | Potency [7] | outcome [8]

CC(C)CCOC(=O)c1ccc(N(C)C)cc1
active: Potency [2] 13.3 µM
inactive: Potency [1] | Potency [3] | Potency [4] | Potency [6] | Potency [7] | outcome [8]

NCCCCCC(=O)O
inactive: Potency [1] | Potency [2] | Potency [3] | Potency [9] | Potency [10] | fluorescence, % of fluorescein control [6] 0.0481% [at 18.6 µM] | fluorescence, % of triamterene [7] 0.0733% [at 18.6 µM] | fluorescence, % of fluorescent control [8] 0.0137% [at 18.6 µM]

C=CC(=O)OCCCCCCCC
inactive: Potency [1] | Potency [2] | Potency [3] | Potency [10] | outcome [5] | Potency [6] | Potency [7] | outcome [8]

Oc1c(Cl)cc(Cl)c(Cl)c1Cc1c(O)c(Cl)cc(Cl)c1Cl
active: Potency [1] 13.3 µM and 9.66 µM and 54.5 µM | Potency [3] 1.88 µM and 68.4 µM and 12.2 µM | Potency [10] 841 nM and 484 nM and 344 nM
inactive: Potency [2] | outcome [5] | Potency [6] | outcome [8]

COC(=O)[C@H]1[C@H]2C[C@@H]3c4[nH]c5cc(OC)ccc5c4CCN3C[C@H]2C[C@@H](OC(=O)c2cc(OC)c(OC)c(OC)c2)[C@@H]1OC
inactive: Potency [1] | Potency [2] | Potency [3] | Potency [9] | outcome [5] | Potency [6] | Potency [7] | outcome [8]
active: Potency [10] 48.5 µM

C=C(C)C1CC=C(C)C(OC(C)=O)C1 (stereo not drawn)
inactive: Potency [1] | Potency [2] | Potency [3] | Potency [10] | outcome [5] | Potency [6] | Potency [7] | outcome [8]

OCCOCCN1CCN(C(c2ccccc2)c2ccc(Cl)cc2)CC1 (stereo not drawn)
inactive and 60.3 µM (active): Potency [3]
inactive: Potency [1] | Potency [2] | Potency [9] | outcome [5] | Potency [6]

Nc1cc(S(=O)(=O)O)cc2cc(S(=O)(=O)O)cc(O)c12
inactive: Potency [1] | Potency [2] | Potency [3] | Potency [9] | Potency [10] | outcome [5] | Potency [6] | outcome [8]

CCCCOCCOC(=O)c1ccccc1C(=O)OCCOCCCC
inactive: Potency [1] | Potency [2] | Potency [3] | Potency [4] | Potency [9] | Potency [6] | Potency [7] | outcome [8]

CC1COC(=O)O1 (stereo not drawn)
inactive: Potency [1] | Potency [2] | Potency [3] | Potency [4] | Potency [10] | outcome [5] | Potency [6] | outcome [8]

Cc1cc(C2(c3cc(C)c(O)cc3C)OS(=O)(=O)c3ccccc32)c(C)cc1O
inactive: Potency [1] | Potency [2] | Potency [3] | Potency [9] | Potency [6] | Potency [7]

CC(=O)C1=C(C)[C@@H]2C[C@@]3(C1)[C@H](C)CC[C@H]3C2(C)C
inactive: Potency [1] | Potency [2] | Potency [3] | Potency [4] | outcome [5] | Potency [6] | outcome [8]
